KinaseGlo FLuc = counter-screen: inhibitors of Kinase-Glo firefly luciferase; Q27757; Kinase-Glo luciferase, ATP luminescence, 8 min; Potency, µM (doses to about 38.3 µM), inactives show at the highest dose activity change, negative = inhibition, hits mostly inhibitors; hit rate 0.28% among 200,000; AID 1379; also: nearly all actives have a fitted effect of over 60% in size
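Compounds were added to a substrate mix at pH 7.2 (50 mM imidazole, 10 uM ATP, within the enzyme's linear range), followed by Kinase-Glo detection reagent; luminescence was measured after 8 minutes at ambient temperature.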
RORg inh = inhibitors of mouse ROR gamma transcriptional activity; Potency, µM (highest dose often 53.6 µM), for inactives: at the top dose activity change, negative = inhibition, hits mostly inhibitors; AID 2551; hit rate 5.4% among 310,000; Drosophila S2 Gal4-RORgamma UAS-luciferase reporter, 20 h; P51450; also: nearly all actives have a fitted effect of over 60% in size
Target sequence (P51450 whole entry, looked up, the tested form may be a part): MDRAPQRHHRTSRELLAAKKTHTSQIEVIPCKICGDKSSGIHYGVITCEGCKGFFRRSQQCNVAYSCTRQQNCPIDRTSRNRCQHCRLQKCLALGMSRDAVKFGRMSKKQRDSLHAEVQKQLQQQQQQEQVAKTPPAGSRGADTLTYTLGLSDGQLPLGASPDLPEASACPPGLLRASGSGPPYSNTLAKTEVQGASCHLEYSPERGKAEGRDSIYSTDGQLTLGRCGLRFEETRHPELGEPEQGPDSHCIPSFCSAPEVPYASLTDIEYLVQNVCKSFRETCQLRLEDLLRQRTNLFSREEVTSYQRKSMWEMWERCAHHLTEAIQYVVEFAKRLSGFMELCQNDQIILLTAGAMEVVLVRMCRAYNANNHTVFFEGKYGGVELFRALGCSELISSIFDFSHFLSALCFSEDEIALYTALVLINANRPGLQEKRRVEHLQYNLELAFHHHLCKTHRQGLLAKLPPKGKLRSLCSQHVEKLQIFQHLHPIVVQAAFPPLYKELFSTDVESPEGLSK
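Stable Schneider cell line, Gal4 DNA-binding domain fused to ROR gamma, UAS-luciferase. Cmpd 1 hr RT → CuSO4 700 uM final → 20 hr RT → luciferase reagent 10 min → luminescence.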
VP16 counter = inhibits Gal4-VP16 luciferase reporter, ROR gamma counter-screen; Potency, µM (highest dose often 53.6 µM), for the others: top-dose activity, negative = inhibition, hits mostly inhibitors; Drosophila S2 Gal4-VP16 UAS-luciferase, luminescence, 20 h; hit rate 3.5% among 310,000; AID 2546;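 also: Gal4-VP16 expression switched on by copper sulfate through the metallothionein promoter; nearly all actives have a fitted effect of over 50% in size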
Numbers without * were called inactive; ? = inconclusive; / = no result shown; [ ] = dose if it differs, or a comment. In the library only some 6.2% were active in any assay of this set; here they are far more common. Calls follow the shape of the dose curve; as a rule, active = well fitted curve in the direction sought with a large enough effect; inconclusive = small, poorly fitted or top-dose-only effect, or another doubt; inactive = no such curve, though single readings can be large; an effect the other way counts as inactive or inconclusive. % is scaled to controls: 0 for no effect and ±100 for the full control effect; potency is read from the fitted curve at half-maximal effect.

SMILES | KinaseGlo FLuc | RORg inh | VP16 counter
Cn1c2ccccc2c2nnc(SCC(=O)NC3CC3)nc21 | / | -20.8% | 1.3%
NNc1nc(-c2ccccc2Cl)c2cc(Br)ccc2n1 | / | 11.2µM* | ?
COC(=O)c1ccc(COC(=O)c2[nH]c(C)c(C(C)=O)c2C)o1 | 0.3% | ? | 7.94µM*
CCCCN(C)C(=S)Nc1ccc(Oc2ccccc2)cc1 | / | 11.2µM* | ?
O=C(Nc1nccs1)C(NS(=O)(=O)c1ccc(Br)s1)c1ccccc1 (stereo not drawn) | 3.8% | 11.2µM* | ?
COC(=O)c1cccc2c1-c1ccccc1/C2=N\NC(N)=O | / | -33.7% | -9.1%
Cc1cc(-n2c(SCC(=O)Nc3ccc(Br)cc3)nc3n[nH]c(C)c3c2=N)ccc1Cl | / | ? | 20µM*
Cc1ccsc1C1Nc2ccccc2C(=O)N1O (stereo not drawn) | -3.5% | 15.8µM* | ?
O=[N+]([O-])c1ccc(/C=N/NC(=S)Nc2ccccc2)o1 | -19.1% | ? | ?
O=c1c2cc(Br)ccc2nc2n1CCCCC2 | -4.8% | 24.6% | -0.7%
O=C(Nc1ccc(Cl)cc1)Nc1ccccc1CC[N+](=O)[O-] | 0.7% | -26.6% | -3.1%
COc1cccc(Nc2ccc(Nc3cccc(OC)c3)nn2)c1 | 0.6% | 11.2µM* | -25.5%
NC(N)=NCCC[C@@H](N)C(=O)NCC(=O)N[C@@H](CC(=O)O)C(=O)N[C@@H](Cc1c[nH]c2ccccc12)C(=O)O | / | 27.9% | 2.4%
O=C(N/C(=C\c1ccccc1)C(=O)N1CCCCC1)c1ccc(Br)o1 | / | 8.9% | -4.2%
Brc1ccc(-c2nnc(-c3ccccc3Br)o2)cc1 | -17.7% | -8.3% | -24.5%
CCOCCCN(C(=O)c1snc(C(N)=O)c1N)C(C(=O)NC1CCCC1)c1ccc(F)cc1 (stereo not drawn) | / | 2.6% | 12.0%
CCOC(=O)c1ccc(-n2c(O)c(/C=N/NC(=O)C3COc4ccccc4O3)c3ccccc3c2=O)cc1 (stereo not drawn) | 3.0% | 2.51µM* | 2.82µM*
CCCn1nnc(NC(=S)NC(=O)/C=C/c2ccc(Cl)cc2)n1 | / | 5.01µM* | -20.5%
COc1ccccc1CCn1c(=O)c(CCc2ccccc2)nc2cncnc21 | / | -21.3% | -7.1%
CCC(=O)c1cccc2c1N=CC1=C(CC(C)(C)CC1=O)N2 | 5.3% | -3.1% | 3.6%
CC1=C/C(=N\NC(=O)c2ccccc2)CC1 | -3.8% | 12.6µM* | ?
CCOCCOC(=O)c1cccc2c1-c1ccccc1C2=O | / | 14.9% | 4.0%
CSc1cc2c(cc1C(F)(F)F)N(C(=O)Nc1cccnc1)CC2 | 3.1% | 22.1% | 2.9%
O=C1c2ccccc2C(O)(c2ccccc2)N1C1CC1 (stereo not drawn) | / | 20.9% | -1.0%
Cc1cc2nc(-c3ccccn3)c(-c3ccccn3)nc2cc1C | / | ? | -23.7%
SMILES | KinaseGlo FLuc | RORg inh | VP16 counter
Fc1ccc(CNC(=S)Nc2ccc(Cl)cc2)cc1 | 3.1% | 7.08µM* | 15.8µM*
O=[N+]([O-])c1cnc2ccccc2c1 | -3.4% | 23.3% | -9.6%
COc1ccccc1/C=C/C=N/NC(=O)c1ccc2nc[nH]c2c1 | -1.6% | -13.5% | -5.0%
Cc1ccc(S(=O)(=O)NCC(=O)Nc2ccc(C(F)(F)F)cc2)cc1 | -4.0% | -7.5% | -4.8%
COc1ccc(OC)c(-c2csc(N(CC3CCCO3)C(=O)Cc3ccccc3)n2)c1 (stereo not drawn) | 2.9% | -6.5% | -0.4%
Cc1cc(O)ccc1NC(=O)CCN1C(=O)c2ccc([N+](=O)[O-])cc2C1=O | 6.9% | ? | ?
CCN(CC)c1ccc(/C=N/NC(=O)C(O)(c2ccccc2)c2ccccc2)o1 | -0.3% | 5.62µM* | 3.98µM*
O=c1[nH]c2ccc(NC(=S)NC3CCCCC3)cc2[nH]1 | / | -0.3% | 6.2%
O=C(Cn1ncc2c3ccccc3n(Cc3ccccc3F)c2c1=O)NCC1CCCO1 (stereo not drawn) | / | 4.5% | 2.5%
CCn1c(SCC(=O)N2CCC(C)CC2)nc2c1c(=O)n(C)c(=O)n2C | / | 23.9% | -0.7%
COc1ccc(/C=C/C(=O)c2ccc(O)cc2)cc1 | / | 2.51µM* | 7.08µM*
CCN(CC)c1ccc(C(=C2C=CC(=[N+](CC)CC)C=C2)c2ccccc2)cc1 | / | 2.51µM* | 35.5µM*
O=C1/C(=C/c2ccncc2)CCC/C1=C\c1ccncc1 | 0.6% | 6.31µM* | 5.01µM*
Cc1cc(-c2nnc(SCC(=O)Nc3ccccn3)o2)no1 | 1.8% | -1.7% | 6.2%[10 µM]
CC1CN(c2ncc(/C=N/NC(=O)c3ccccc3O)s2)CC(C)O1 (stereo not drawn) | -0.6% | 0.355µM* | 1.26µM*
COc1ccc(Nc2cc(NCCCO)c([N+](=O)[O-])c3nonc23)cc1 | / | -2.3% | -21.4%
O=C(CCCN1C(=O)/C(=C\c2cccs2)SC1=S)Nc1ccc(O)cc1C(=O)O | / | 5.62µM* | 5.62µM*
CCCn1nc2cc(C(=O)NCCc3cccs3)ccc2c1OCC | 3.5% | 6.5% | ?
O=C(O)CCNC(=S)Nc1cccc(F)c1 | / | -7.2% | 0.2%
CC1(C)CC(=O)C2=C(C1)Oc1nc3ccccc3cc1C2C(C#N)C#N (stereo not drawn) | -0.5% | 3.16µM* | ?
COc1ccc(-n2c(COc3ccc(C)cc3)nnc2SCC(=O)O)cc1 | / | 14.5% | -4.6%
Cc1nn(C)c(C)c1C1Nc2ccccc2C(=O)N1O (stereo not drawn) | 2.1% | ? | -0.8%
O=[N+]([O-])c1ccc2c(c1N1CCCCC1)=NC1(CCCCC1)[N+]=2[O-] | / | 14.6% | -2.6%
Cc1ccc(NC(=O)CC2S/C(=N/N=C3/NC(=O)CS3)NC2=O)cc1 (stereo not drawn) | 4.7% | ? | -7.0%
COc1ccc(Oc2ncc3nc(-c4ccc(OC)cc4)c(=O)n(C)c3n2)cc1 | / | 10.7% | 7.0%
SMILES | KinaseGlo FLuc | RORg inh | VP16 counter
CCC1CCCCN1S(=O)(=O)c1ccc(C(=O)Nc2nnc(-c3cccs3)o2)cc1 (stereo not drawn) | 3.2% | 0.316µM* | 0.316µM*
COc1ccc(-c2noc(CCCC(=O)NC3CCCC3)n2)cc1 | / | 4.47µM* | 14.1µM*
N#CCC(=O)N/N=C/c1c2ccccc2cc2ccccc12 | / | 11.2µM* | ?
O=C(NC(=S)NC1CCSC1=O)c1cccs1 (stereo not drawn) | -0.1% | -30.4% | ?
CN1C(C(=O)Nc2ccc(OC(F)(F)F)cc2)=CC(c2ccc3c(c2)OCO3)=NS1(=O)=O | / | 30.5% | -2.3%
O=C(NCc1nc2ccccc2[nH]1)c1ccc([N+](=O)[O-])cc1 | -1.5% | -10.4% | -6.4%[10 µM]
O=C(NC(=S)Nc1ccccc1C(=O)O)c1ccc2ccccc2c1 | / | 1.9% | 1.1%
C/C(=N\NC(=O)c1cccs1)c1c(O)cc(C)oc1=O | / | 4.47µM* | 5.01µM*
S=C(Nc1ccccc1Cl)N1CCOCC1 | 3.5% | -5.2% | ?
c1ccc2c(c1)ccc1ccccc12 | / | 0.4% | 5.0%
c1c2c(cc3sc(N4CCOCC4)nc13)OCCO2 | ? | 3.55µM* | 4.47µM*
CCOc1ccc(-n2c(-c3ccc(OC)cc3)c[n+]3c2CCCCC3)cc1 | 0.2% | 11.2µM* | 2µM*
CC(=O)Nc1ccc(S(=O)(=O)NCCC(=O)Nc2cccc(Cl)c2)cc1 | / | 9.9% | 3.5%
Cc1ccc(-c2c(C(=O)N/N=C/c3ccc(C)o3)nnn2-c2nonc2N)cc1 | / | 7.94µM* | 11.2µM*
Cc1cccc(-c2nnc(SCCC(=O)N3CCOCC3)o2)c1 | -1.3% | ? | 7.08µM*
Cc1cccc(-n2ncc3c(NCc4cccnc4)ncnc32)c1 | / | 25.1% | -27.6%
CC(CCC(=O)O)C1CCC2C3C(O)C[C@@H]4CC(O)CC[C@@]4(C)C3CC(O)[C@]12C (stereo partly drawn) | 2.9% | -8.0% | -15.1%
COc1ccc(CCNC(=O)C2CCN(S(C)(=O)=O)CC2)cc1 | -3.7% | 0.8% | 1.6%
Cc1ccc(CC2CC(=O)N(c3nc4ccccc4s3)C2=O)cc1 (stereo not drawn) | 0.5% | 4.7% | 0.8%
